Assay outcomes deposited in PubChem BioAssay by National Center for Advancing Translational Sciences (NCATS).
Sampled rows, rich in hits. Any-hit rate of the full collection: about 1.7%.
IkB signaling: IkB pathway inhibition in ABC-DLBCL cells; ABC-DLBCL IkBa-CBG/CBR dual luciferase ratio, 4 h; response scale: scaled: untreated 0%, proteasome inhibitor 100%; Potency, µM (titrated, usually from 57.1 µM), inactives show at the highest dose IkBa stabilization activation; 110,000 compounds, 0.04% hits; active = well fitted curve in the direction sought with a large enough effect in the signal ratio, not every such curve was filed as active; inconclusive = small, poorly fitted or top-dose-only effect, or a change in a side signal; the % refers to the signal ratio;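 note: the direction sought is a rising ratio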
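Luminescence ratio of IκBα-fused green versus native red beetle luciferase in OCI-Ly3 cells, 4 h post-doxycycline with compound; red signal alone, scaled from basal (0%) to zero light (-100%), flagged nonspecific or cytotoxic effects.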
p53ts 39C kill: p53ts cell cytotoxicity, nonpermissive temperature. Potency, µM (titrated, usually from 46.1 µM), for inactives: at the highest dose activity change, negative = cell killing, most hits filed as cytotoxic. AID 902. H1299-p53A138V viability at 39C, ATP luminescence, 24 h. 130,000 compounds, 1.5% hits; note: % is set by controls: 0 for no effect and ±100 for the full control effect; nearly all actives have a fitted effect of over 55% in size
Imprint erasure: induces erasure of genomic imprints in mouse ES cells | 110,000 compounds, 0.02% hits | AID 1948 | Potency, µM (doses to about 60.7 µM), inactives show top-dose activity change, positive = activation, hits mostly activators | mouse ES Peg3-LacZ reporter, beta-gal luminescence, 40 h
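Imprint erasure is scored as LacZ activity from the silenced maternal Peg3 allele in feeder-free female ES cells cultured 40 h with LIF. Luminescence is normalized to in-plate negative controls and fitted to the Hill equation.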
p53ts 32C tox: cytotoxicity in p53ts cells at permissive temperature | H1299-p53A138V at 32C, ATP luminescence viability, 24 h | Potency, µM (titrated, usually from 46.1 µM), for inactives: at the highest dose activity change, negative = cytotoxicity, actives largely listed as cytotoxic | 130,000 compounds, 0.93% hits | AID 924;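 note: 0% = DMSO and -100% = full killing by reference compound; nearly all actives have a fitted effect of over 55% in size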
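ATP-content luminescence (ATPlite) read-out after 24 h compound exposure at 32C in H1299-p53A138V cells (600/well). Tested up to 46 uM. Normalized to DMSO (0%) and 100 uM tamoxifen (100% killing); Hill-fit AC50.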
* = called active by the depositor; ? = inconclusive; . = not tested or not shown; ! = a repeat was not active; [ ] = dose if it differs, or a comment. Unless noted, calls come from the whole dose curve; as a rule, active = well fitted curve in the direction sought with a large enough effect; inconclusive = small, poorly fitted or top-dose-only effect, or another doubt; inactive = no such curve, though single readings can be large; an effect the other way counts as inactive or inconclusive. Potency is the fitted concentration of half-maximal effect.

SMILES | IkB signaling | p53ts 39C kill | Imprint erasure | p53ts 32C tox
c1ccc(CCCN2CCN(CCOC(c3ccccc3)c3ccccc3)CC2)cc1 | ? | 32µM* | -25% | ?
NC(=NCCC[C@@H](N)C(=O)O)N[N+](=O)[O-] | 10% | . | . | .
CN1CCc2cc3c(cc2[C@@H]1[C@H]1OC(=O)c2c1ccc1c2OCO1)OCO3 | 0%[11.4 µM] | . | . | .
COC1=C(C)C(=O)c2c(c(COC(N)=O)c3n2C[C@@H]2[C@@H]3N2C)C1=O (stereo not given in full) | 3.2µM* | ? | -39%[10.9 µM] | ?
C=CCN1CCc2cccc3c2[C@@H]1Cc1ccc(O)c(O)c1-3 | 25% | ? | . | ?
O=C(Nc1ccc2oc(-c3cccnc3)nc2c1)c1ccc(-c2cccc(Cl)c2)o1 | 1% | 8% | -7%[10.9 µM] | 2%
CCn1cnc2c(Nc3cccc(Cl)c3)nc(N[C@@H]3CCCC[C@H]3N)nc21 | ? | 13µM* | . | 10µM*
O=c1cccc2n1C[C@H]1C[C@@H]2CN(CCO)C1 | 0%[11.4 µM] | . | . | .
O=CN1C[C@H]2C[C@@H](C1)c1cccc(=O)n1C2 | 0%[11.4 µM] | . | . | .
O=C(O)C1=CCCN(CCOC(c2ccc(C(F)(F)F)cc2)c2ccc(C(F)(F)F)cc2)C1 | 1% | -19% | -10% | 12%
CN(C)c1ccc(N)cc1 | ? | 32µM* | -17% | -2%[1.84 µM]
Cc1c2ccncc2c(C)c2c1[nH]c1ccccc12 | ? | 13µM* | -31% | 13µM*
C/C=C(\C)C(=O)O[C@@H]1C(C)=C2[C@H]([C@@H]1OC(=O)CCCCCCC)[C@@](C)(OC(C)=O)C[C@@H](OC(=O)CCC)[C@@]1(O)[C@H]2OC(=O)[C@]1(C)O | 4µM* | 13µM* | . | 25µM*
NC(N)=Nc1ccc2[nH]c3c(c2c1)C[C@]1(O)[C@@H]2Cc4ccc(O)c5c4[C@]1(CCN2CC1CC1)[C@H]3O5 | 0% | 25µM* | . | 13µM*
Cc1ccc(Cl)cc1N1CCN(C(=O)C2CCN(Cc3nc(-c4ccc(Cl)cc4)oc3C)CC2)CC1 | ? | 13µM* | -15%[10.9 µM] | 4%
Fc1ccc(C(OCCN2CCN(CCCc3ccccc3)CC2)c2ccc(F)cc2)cc1 | ? | 32µM*! | -32% | ?
CC(C)(C)c1ccc(C(=O)Nc2ccc3nc(SCC(=O)N4CCCC4)sc3c2)cc1 | ? | 3.2µM* | -14%[10.9 µM] | 13µM*
